Assay results: PubChem BioAssay
The source made the active and inactive calls.

Columns and labels:
[1] = biological target: Albumin (Bos taurus) (UniProt P02769); test: bovine serum albumin binders on microarray, profiling panel, artefact control for SMM control protein annotation, biochemical, small-molecule microarray, Alexa647 label, 635/667 nm fluorescence (AID 1118); conditions: BSA-A647 binding, fluorescence 635 nm, higher = more signal;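 note: score merges 667 nm emission intensity and signal-to-noise per printed compound spot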
[2] = small-molecule microarray binders of probe aXIP, primary screen, biochemical, NeuroSMM set, 635/667 nm fluorescence (AID 1119); conditions: higher = more signal, called active from +8 up or from −8 down;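 note: probe is the protein aXip251-270 applied at 1 µg/mL to compound-printed slides; binding of probe to printed compounds measured as 667 nm fluorescence plus signal to noise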
[3] = small-molecule binders of probe aNOTCH3, primary screen, biochemical, small-molecule microarray, 635/667 nm fluorescence (AID 1120); conditions: higher = more signal;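 note: probe is a biotin-tagged antibody raised against NOTCH3 rather than NOTCH3 protein; score merges spot fluorescence near 667 nm with spot signal to noise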
[4] = small-molecule binders of probe aNOTCH2, primary screen, biochemical, small-molecule microarray, 635/667 nm fluorescence (AID 1121); conditions: higher = more signal;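 note: score merges feature fluorescence read at 667 nm with its signal to noise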
[5] = biological target: Carbonic anhydrase 2 (Homo sapiens) (UniProt P00918); test: CAII small-molecule binders, profiling panel, biochemical, small-molecule microarray, Alexa647-labelled CAII (AID 1122); conditions: CAII-A647 binding fluorescence, higher = more signal
[6] = COS7 lysate on small-molecule microarray, probe aHis, 635 nm (AID 1123); conditions: COS7 cell lysate, fluorescence, higher = more signal;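 note: z-score combines 667nm fluorescence intensity with signal-to-noise per printed compound spot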
[7] = compound binding in COS7 lysate, probe aLAP1, primary screen, cell lysate, small-molecule microarray (AID 1124); conditions: probe aLAP1, fluorescence, higher = more signal;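 note: lysate comes from COS7 cells expressing LAP1 and is applied at 0.3 µg/mL; score merges spot fluorescence near 667 nm with signal-to-noise over triplicate slides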
[8] = test system: Sam68 (KHDRBS1); test: Sam68 small-molecule binders, primary screen, biochemical, small-molecule microarray, 635 nm fluorescence (AID 1125); conditions: small-molecule microarray binding, higher = more signal;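 note: score merges 667 nm channel intensity with signal to noise over triplicate slides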
[9] = test system: Chordin-like protein 2 (CHRDL2); test: CHRDL2 small-molecule binders, primary screen, biochemical, small-molecule microarray, 635 nm fluorescence (AID 1126); conditions: small-molecule microarray binding, fluorescence 635 nm; higher = more signal;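 note: printed compound slides probed with Chrdl2 protein at 4 µg/mL for 1 h at 4 C; score merges 667 nm emission intensity with signal to noise over three replicate slides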
[10] = biological target: Concanavalin-A (Canavalia ensiformis) (UniProt P02866); test: ConA small-molecule binders, primary screen, artefact control for SMM control protein annotation, biochemical, small-molecule microarray, Alexa647 label, 635 nm (AID 1127); conditions: ConA-A647 binding fluorescence, higher = more signal;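 note: z combines 667 nm emission intensity with signal-to-noise across three replicate slides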
Sequence of Concanavalin-A (Canavalia ensiformis) (P02866 whole entry, looked up): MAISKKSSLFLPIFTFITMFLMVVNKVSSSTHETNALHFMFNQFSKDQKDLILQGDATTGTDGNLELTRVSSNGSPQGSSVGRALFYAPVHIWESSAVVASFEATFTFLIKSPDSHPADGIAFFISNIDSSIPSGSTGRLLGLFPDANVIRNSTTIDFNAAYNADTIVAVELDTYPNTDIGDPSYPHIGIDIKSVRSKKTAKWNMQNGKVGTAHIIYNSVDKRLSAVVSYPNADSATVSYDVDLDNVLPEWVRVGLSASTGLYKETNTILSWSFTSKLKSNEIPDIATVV

Sequence of Albumin (Bos taurus) (P02769 whole entry, looked up): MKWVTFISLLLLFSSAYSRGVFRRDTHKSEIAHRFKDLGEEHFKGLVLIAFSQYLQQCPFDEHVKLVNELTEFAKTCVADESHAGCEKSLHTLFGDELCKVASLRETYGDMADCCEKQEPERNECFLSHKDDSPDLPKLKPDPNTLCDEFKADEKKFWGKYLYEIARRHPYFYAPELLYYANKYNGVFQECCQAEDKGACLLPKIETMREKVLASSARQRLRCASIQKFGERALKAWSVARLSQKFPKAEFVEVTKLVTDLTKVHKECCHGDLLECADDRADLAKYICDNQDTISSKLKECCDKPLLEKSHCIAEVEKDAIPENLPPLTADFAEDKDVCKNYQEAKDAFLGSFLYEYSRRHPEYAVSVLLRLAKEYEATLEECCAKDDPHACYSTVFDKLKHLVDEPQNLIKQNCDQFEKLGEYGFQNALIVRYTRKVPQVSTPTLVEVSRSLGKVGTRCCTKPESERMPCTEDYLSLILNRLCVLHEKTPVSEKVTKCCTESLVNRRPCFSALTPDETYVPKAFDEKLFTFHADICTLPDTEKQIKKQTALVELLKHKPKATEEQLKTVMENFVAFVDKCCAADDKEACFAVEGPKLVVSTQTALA

| SMILES | composite z-score [1] | composite Z-score [2] | composite z-score [3] | composite z-score [4] | composite z-score [5] | composite z-score [6] | composite z-score [7] | composite z-score [8] | composite z-score [9] | composite z-score [10] |
| --- | --- | --- | --- | --- | --- | --- | --- | --- | --- | --- |
| [N-]=[N+]=NC[C@H](Cc1ccccc1)NC(=O)c1ccccc1 | 0.494 | -0.0662 (inactive) | 0.056 | -0.0783 | 0.294 | 0.12 | -0.0013 | -0.258 | 0.433 | -0.855 |
| C=C/C=C/[C@@H]1C(=C)CN([C@@H](Cc2ccccc2)C(=O)OC)[C@H]1[C@@H](O)Cc1ccccc1 | 0.0797 | 0.3 (inactive) | -0.0343 | -0.115 | 0.311 | 1.07 | 0.137 | 1.09 | 0.177 | 0.861 |
| COC(=O)[C@@]1(Cc2ccc(F)cc2)[C@H]2c3cc(C(=O)N4CCCC4)n(CC4CC4)c3C[C@H]2CN1C(=O)c1ccccc1 | 0.87 | 1.5 (inactive) | 1.07 | 0.416 | 0.765 | 2.99 | 0.888 | 1.3 | -0.621 | 0.553 |
| Cc1ccc(F)cc1S(=O)(=O)N[C@@H]1CCN(Cc2cccc3[nH]ccc23)C1 | -0.864 | -1.15 (inactive) | 0.0749 | -0.154 | 0.708 | -0.339 | 0.136 | 0.289 | 1.23 | 0.249 |
| [N-]=[N+]=NCc1ccccc1[C@H]1OC(c2ccc(OCCCO)cc2)=N[C@@]1(CCS(=O)(=O)c1ccccc1)C(=O)NCc1ccccc1 | 0.852 | 0.421 (inactive) | 0.281 | 0.0323 | 0.435 | 1.6 | 0.0714 | 1.24 | 0.187 | 1.13 |
| COC(=O)[C@@]1(Cc2ccc(F)cc2)[C@H]2c3cc(C(=O)N4CCCC4)n(C)c3C[C@H]2CN1C(=O)c1ccccc1 | 0.942 | 0.929 (inactive) | 0.49 | 0.295 | 0.76 | 3.32 | 1.01 | 1.31 | -1.04 | 0.683 |
| COCC(=C=CC[C@@H](O)c1cccc(OCCO)c1)CCO | 0.682 | 0.0124 (inactive) | -0.0293 | 0.011 | 0.708 | 0.562 | 1.41 | 0.381 | -0.325 | 0.856 |
| Cc1ccc(C(C)CC(O)C2C=CC3C(=O)N(c4ccccc4)C(=O)C3N2Nc2ccc(C#N)cc2)o1 (stereo not given) | 1 | -0.102 (inactive) | 0.0744 | 0.115 | 0.707 | 3.21 | 0.825 | 1.29 | -0.387 | 1.16 |
| CCCCNC(=O)c1ccc(C#C[Si](C(C)C)(C(C)C)C(C)C)c(OC(C)=O)c1 | -0.154 | 0.168 (inactive) | 0.089 | -0.117 | 0.925 | 0.1 | -0.18 | 0.823 | 1.33 | 0.94 |
| COC(=O)[C@@]1(Cc2ccc(OC)cc2)[C@H]2c3cc(C(=O)N4CCCC4)n(Cc4cc(C)n(C)n4)c3C[C@H]2CN1C(=O)c1ccccc1 | 1.09 | 5.19 (inactive) | 0.313 | 0.446 | 0.962 | 3.19 | 0.637 | 1.32 | -1.19 | 0.485 |
| Nc1cc(Br)ccc1C(=O)O | 0.235 | 2.13 (inactive) | 0.0026 | -0.117 | 0.18 | -0.12 | -0.0137 | 0.213 | -0.079 | 0.713 |
| C=CCNC(=O)[C@@H]1[C@H]2C(=O)O[C@H](c3ccccc3)[C@H](c3ccccc3)N2[C@H](c2ccc(OCCO)cc2)[C@@]12C(=O)N(C(=O)OCCOC)c1ccc(C#CCCO)cc12 | 0.474 | 0.365 (inactive) | 0.0422 | -0.0677 | 0.576 | 1.23 | 0.659 | 1.27 | 0.528 | 1.11 |
| C=CCNC(=O)[C@H]1[C@@H]2C(=O)O[C@@H](c3ccccc3)[C@@H](c3ccccc3)N2[C@@H](c2ccc(OCCO)cc2)[C@]12C(=O)N(C(=O)OCCOC)c1ccc(C#Cc3ccc(OC)cc3)cc12 | 0.358 | -0.292 (inactive) | 0.154 | -0.0995 | 0.447 | 0.656 | 0.636 | 1.3 | 0.302 | 1.09 |
| COc1ccc(C(=O)Nc2cccc(CN3C(=O)[C@@]4(O[C@@H](CC(=O)N(CCO)Cc5ccccc5)[C@H]([Si](C)(C)c5ccc(OC)cc5)[C@H]4C)c4ccccc43)c2)cc1 | 0.441 | 0.799 (inactive) | -0.122 | -0.0868 | 0.56 | 1.56 | 0.229 | 1.19 | 0.351 | 0.601 |
| CCOC(=O)C1=CCN(S(=O)(=O)c2ccc(C)cc2)C1c1ccccc1 (stereo not given) | 1.02 | 0.728 (inactive) | 0.0836 | -0.0607 | 0.685 | 1.69 | 0.709 | 1.08 | 0.132 | 1.14 |
| CCc1cccc(NC(=O)O[C@H]2[C@H](OC(=O)Nc3ccccc3)[C@H](OC(=O)Nc3ccccc3)[C@@H](OC)O[C@@H]2CO)c1 | 0.902 | 1.21 (inactive) | 0.211 | -0.0481 | 0.663 | 2.57 | 0.814 | 1.29 | -0.539 | 1 |
| Cc1ccccc1C(O)C1C=CC2C(=O)N(c3ccccc3)C(=O)C2N1Nc1ccc([N+](=O)[O-])cc1 (stereo not given) | 0.84 | 1.19 (inactive) | 0.116 | -0.0796 | 0.684 | 2.73 | 1.03 | 1.3 | -0.051 | 1.14 |
| CC(C)CCC[C@@H](C)[C@H]1CC[C@@]2(C)C3=C(CC[C@]12C)[C@@]1(C)CC[C@H](OC(=O)c2ccccc2)C(C)(C)C1CC3 (stereo not given in full) | 0.181 | 0.115 (inactive) | -0.0074 | -0.181 | -0.103 | 0.275 | -0.0606 | 0.248 | 0.418 | 0.115 |
| COC(=O)c1c2oc(c1C(=O)OC)C(=O)N1CCC[C@H]1Cn1nncc1CN(Cc1ccccc1)C(=O)N[C@H](CO)CC2 | 0.333 | 0.316 (inactive) | -0.134 | -0.164 | 0.75 | 0.214 | 0.832 | 0.626 | -0.581 | 0.125 |
| O=C1C2C=CC(C(O)c3cccc(O)c3)N(Nc3ccccc3)C2C(=O)N1c1ccccc1 (stereo not given) | 0.818 | 0.365 (inactive) | 0.185 | -0.155 | 0.792 | 0.653 | 0.069 | 0.16 | -0.201 | 0.338 |
| C=CCNC(=O)[C@@H]1[C@H]2C(=O)O[C@H](c3ccccc3)[C@H](c3ccccc3)N2[C@H](c2ccc(O)cc2)[C@@]12C(=O)N(C(=O)OCCOC)c1ccc(C#CCCO)cc12 | -0.906 | 0.232 (inactive) | 0.364 | -0.0191 | 0.561 | 1.88 | 0.459 | 1.29 | 0.467 | 1.17 |
| CN(C)CCCCNC(=O)[C@H]1C[C@H]2C(=O)N[C@@H](CCCC[N+](C)(C)C)C(=O)N2[C@H]1c1ccc(O)cc1 | -0.165 | 0.261 (inactive) | -0.208 | 0.2 | 0.716 | -0.287 | 0.106 | -0.863 | -0.187 | 0.343 |
| COc1ccc([Si](C)(C)[C@H]2[C@H](CC(=O)N3Cc4ccccc4C[C@H]3CO)O[C@@]3(C(=O)N(Cc4ccc(N5C(=O)c6cccc7cccc5c67)cc4)c4ccccc43)[C@@H]2C)cc1 | 0.502 | 0.858 (inactive) | -0.0647 | -0.207 | 0.376 | 0.822 | 0.295 | 1.3 | 1.13 | 1.08 |
| O=C(CS)NCCCCCCNC(=O)[C@@H]1C[C@@H]2C(=O)NCC(=O)N2[C@@H]1c1ccc(O)cc1 | 0.166 | 0.549 (inactive) | -0.397 | -0.183 | 0.68 | 2.94 | -0.136 | -0.477 | -0.134 | -0.434 |
| CC(C)CNC(=O)[C@@]1(c2ccc([N+](=O)[O-])cc2)CC(=O)N(C2CCCCC2)[C@@H]1c1ccc(CO)cc1 | 0.819 | 1.08 (inactive) | -0.191 | -0.123 | 0.714 | 2.05 | 0.571 | 0.244 | 0.0971 | 0.213 |
| CC(=O)n1cc(C(O)C2C=CC3C(=O)N(c4ccccc4)C(=O)C3N2Nc2ccc(C(C)C)cc2)c2ccccc21 (stereo not given) | 1.02 | 1.19 (inactive) | 0.328 | 0.08 | 0.433 | 2.87 | 0.503 | 1.29 | 0.0259 | 0.764 |
| COc1cc(CO)cc(I)c1O[C@H]1C=C(C(=O)NCCO)C[C@@H](NCC2CCCCC2)[C@@H]1O | 0.0439 | -0.442 (inactive) | 0.107 | -0.104 | 0.681 | 1.14 | -0.102 | 0.408 | 0.168 | 0.324 |
| COCCCNC(=O)[C@@H]1c2ccccc2C(=O)N(C2Cc3ccccc3C2)[C@H]1c1ccc(CO)cc1 | -0.423 | 0.47 (inactive) | -0.0584 | -0.0772 | 0.724 | 1.19 | 0.59 | 0.749 | 0.573 | 0.286 |
